From PubChem BioAssay (NCI)
The panel holds about 83,000 compounds, 20% with a hit somewhere; the sample as a whole holds those more often.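 Single-concentration screen, 48 h exposure, 96-well plates. Endpoint: percent growth. Below 10 = active.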 A number with no mark means an inactive call. Activity calls are given as the source filed them.

tested on: OVCAR-8 ovarian; assay: NCI-60 one-dose screen, 48 h (100 = growth as untreated, 0 = no growth, -100 = all killed); conditions: 10 µM unless noted

| SMILES | growth |
| --- | --- |
| COC(=O)CCC(=O)C(=O)OC | 31.8% [10 mM] |
| COC(C(=O)[C@@H](O)[C@@H](C)O)[C@@H]1Cc2cc3cc(O[C@H]4C[C@@H](O[C@H]5C[C@@H](O)[C@H](O)C(C)O5)[C@H](O)C(C)O4)cc(O)c3c(O)c2C(=O)[C@H]1O[C@H]1C[C@@H](O[C@H]2C[C@@H](O[C@H]3C[C@@H](OC)[C@H](O)C(C)O3)[C@@H](O)C(C)O2)[C@H](O)C(C)O1 (stereo partly drawn) | 42.4% |
| CC(C)N1CCN(Cc2ccc3c(NNC(=O)c4ccccc4)nc4cc(F)ccc4n23)CC1 | 17.9% |

tested on: OVCAR-5 ovarian; assay: as above; conditions: 10 µM unless noted

| SMILES | growth |
| --- | --- |
| O=c1oc2ccc([N+](=O)[O-])cc2cc1Br | 109% |
| O=C1/C(=C/c2ccccc2Br)COc2ccc(O)c(O)c21 | 31.4% |
| COc1cc2c(c(OC)c1OC)-c1ccc(OC)c(=O)cc1[C@@H](NC(=O)CCl)CC2 | 22.4% |
| CCCCNc1ccc(C#N)c(OCCN(CC)CC)c1 | 97.4% |
| O=C(c1ccccc1)C1C(=O)N2C(=S)N(c3ccccc3)C(=O)C2C1c1ccc(Cl)cc1 (stereo not drawn) | 102% |
| CCOc1ccc(NC(=O)CSc2oc(-c3ccccc3)nc2S(=O)(=O)c2ccc(F)cc2)cc1 | 103% |
| COc1cc(-n2cc(-c3cc(O)c(C/C=C(\C)CCC=C(C)C)c(O)c3)nn2)cc2c1O[C@]1(C)CC[C@@H](O)C(C)(C)[C@H]1C2 | 29.6% |
| CCOC(=O)/C=C1\S/C(=N\Nc2cc(=O)[nH]c3ccc(Cl)cc23)N(c2ccccc2)C1=O | 111% |
| O=c1oc2c(cnc3ccccc32)cc1-c1ccsc1 | 114% |
| C=CCc1c2c(c(OC)c3ccoc13)C(=O)/C(=C/c1ccccc1OC)O2 | 114% |
| CC(=O)Nc1nc2ccc(NS(=O)(=O)c3cccc4c(N(C)C)cccc34)cc2[nH]1 | 84.4% |
| O=C1C(Cl)=C(Oc2ccccc2)C(=O)c2ccccc21 | 118% |
| O=C(O)/C(=C\c1ccc(Cl)cc1)c1ccc(Cl)cc1 | 74.1% |
| OCc1cccc(-c2ccc3ncc(-c4nc(NC5CC5)ncc4F)n3c2)c1 | -9.98% (active) |
| C=CCn1cc(-c2nc3ccccc3s2)c2cc(-c3ccc4c5c(cccc35)C(=O)N(N)C4=O)ccc21 | 103% |
| Cc1ccc(C(C(N)=O)C(C(N)=O)c2ccccc2)cc1 (stereo not drawn) | 114% |
| CC(C)n1cnc2c(=S)nc[nH]c21 | 121% |
| CC(C)N1CN2C(=S)NC3C2N(C1)C(=S)N3C (stereo not drawn) | 107% |
| S=C1CCSC(=S)N1CCCN1C(=S)CCSC1=S | 82.8% |
| CCN1CCN(Cc2cn(CC(=O)Nc3ccc4c(ccn4Cc4ccccc4)c3)nn2)CC1 | 113% |

| SMILES | growth |
| --- | --- |
| CCOC(=O)CSc1ncnc2c1c(-c1ccccc1)c(-c1ccccc1)n2-c1ccc(C)cc1 | 93.8% |
| O=C1/C(=C/c2ccc(Cl)c(Cl)c2)CN(C(=O)C(Cl)Cl)C/C1=C\c1ccc(Cl)c(Cl)c1 | -69.1% (active) |
| CCO/C=N/C1=C(C#N)C(c2ccc(OC)cc2)c2sc3c(F)cccc3c2O1 (stereo not drawn) | 63.8% |
| COc1ccc(C(c2cc(OC)c(OC)c(OC)c2)N2CCN(c3ccccc3)CC2)cc1 (stereo not drawn) | 102% |
| CCN(CC)CCOc1ccc(C(=C(C)c2ccc(Cl)cc2)c2ccc(OCCN(CC)CC)cc2)cc1 | -84.1% (active) |
| CN1CCN(C(=O)c2ccc(NC(=O)Nc3ccc(-c4nc(N5CCOCC5)c5cccn5n4)cc3)cc2)CC1 | 0.331% (active) |
| Cc1ccc(S(=O)(=O)N2CCCC2CO)cc1 (stereo not drawn) | 85.7% |
| Nc1c(C(=O)Nc2ccccc2Cl)sc2nc3c(cc12)C(O)CCC3 (stereo not drawn) | 80.6% |
| Cc1nc2sc(C(=O)Nc3ccccc3)c(N)c2cc1C(=O)c1ccccc1 | 59% |
| O=C1CC(N2C(=O)/C(=C/C(Cl)=C\c3ccc([N+](=O)[O-])cc3)SC2=S)C(=O)N1c1ccc(Cl)cc1 (stereo not drawn) | 40.6% |
| Cc1ccc(Cl)cc1Nc1nc(C(F)(F)F)ccc1C(=O)N/N=C/c1cccnc1 | 37.9% |
| CC(C)(C)n1cc(-c2ccnc(NCCCNS(=O)(=O)c3ccc(F)cc3)c2)c(-c2cccc(F)c2)n1 | 69% |
| COC(=O)/C(CCC=C(C)C)=C1\[C@@H](OC(C)=O)C[C@@]2(C)[C@H]1C[C@@H](O)[C@H]1[C@@]3(C)CC[C@H](NCCN)[C@@H](C)[C@@H]3CC[C@@]12C | 104% |
| C=C1C(=O)O[C@H]2[C@H]1CC/C(COC(=O)NCc1ccc(Cn3c(=O)sn(CCI)c3=O)cc1)=C\CC[C@@]1(C)O[C@@H]21 | 82% |
| COc1cc(-c2nc(SCC(C)C)nc(Nc3cccc4ccccc34)c2C#N)cc(OC)c1OC | 109% |
| Oc1c(Cl)cc(Cl)c2ccc(Cn3cc(-c4ccc(C(F)(F)F)cc4)nn3)nc12 | 88.7% |
| CC1(C)CC2=C3C=C[C@@H]4[C@@]5(C)CCC(=O)C(C)(C)[C@@H]5CC[C@@]4(C)[C@]3(C)CC[C@@]2(C(=O)O)CC1=O | 93.2% |
| COC(=O)CCC(=O)C(=O)OC | 23.6% [10 mM] |
| COC(C(=O)[C@@H](O)[C@@H](C)O)[C@@H]1Cc2cc3cc(O[C@H]4C[C@@H](O[C@H]5C[C@@H](O)[C@H](O)C(C)O5)[C@H](O)C(C)O4)cc(O)c3c(O)c2C(=O)[C@H]1O[C@H]1C[C@@H](O[C@H]2C[C@@H](O[C@H]3C[C@@H](OC)[C@H](O)C(C)O3)[C@@H](O)C(C)O2)[C@H](O)C(C)O1 (stereo partly drawn) | 54.3% |
| CC(C)N1CCN(Cc2ccc3c(NNC(=O)c4ccccc4)nc4cc(F)ccc4n23)CC1 | 59.6% |
